Source: PubChem BioAssay AID585 (National Center for Advancing Translational Sciences (NCATS), 2007)
The whole screen tested about 71,000 compounds, of which about 1,300 (1.8%) were called active. The sample holds actives, similar compounds and a random draw of the others, so the mix is not that of the screen. Values without a mark were called inactive. Calls follow the shape of the full dose curve.

target: Beta-lactamase (Escherichia coli (strain K12)) (UniProt P00811); assay: Promiscuous and Specific Inhibitors of AmpC Beta-Lactamase (assay without detergent); conditions: AmpC nitrocefin hydrolysis, absorbance 480 nm, no detergent; series mostly up to 28.7 µM; activity change, negative = inhibition: at the top concentration; as to activity change, negative = inhibition: % of control where 0% means no effect
Method: NIH Molecular Libraries Screening Centers Network [MLSCN]
NIH Chemical Genomics Center [NCGC]
PI Name: Shoichet, Brian K.
This aggregation profiling approach exploits the sensitivity of aggregate formation to detergent. Inhibition of b-lactamase is measured in the presence and absence of 0.01% Triton X-100. See Pubchem assay "Promiscuous and Specific Inhibitors of AmpC Beta-Lactamase (assay with detergent)" for related screen. Compounds that inhibit only in the absence of detergent are considered likely promiscuous aggregators.
A screen of 1,030 compounds was performed in Brian Shoichet's lab in 96-well format. AmpC activity was measured by following the absorbance at 480 nm. Nitrocefin is a chromogenic substrate: while nitrocefin is yellow (lmax 390 nm), the product of its hydrolysis is red (lmax 486 nm, 17,000 M-1). AmpC beta lactamase was provided by Brian Shoichet and Brian Feng, UCSF.
NCGC Assay Protocol Summary:
20 mM phosphate buffer, pH 7.0
Triton X-100: No Detergent screen: 0.0001%, Detergent screen: 0.01%.
Buffer in columns 3 and 4 as negative control (no enzyme).
5.3 nM AmpC in columns 1, 2, 5-48. Titration of UCSF compound 9 control (from 10 mM, then 1:2) pin-transferred to column 2. Column 1 is neutral (100% activity).
Six uL of reagents were dispensed to 1536-well Greiner black clear bottom plates. Compounds and controls (23 nL) were transferred via Kalypsys PinTool. The plates were incubated for 15 min at room temperature, and then 2 uL of 800 uM solution of nitrocefin was added to start the reaction. The plates were immediately transferred to and read every 20 seconds for 4 min on ViewLux (Perkin-Elmer) High-throughput CCD imager using 480 nm absorbance protocol. During dispense, reagent bottles were kept submerged into 4 deg C water bath.
Keywords: NIH Roadmap, MLSCN, MLI, MLSMR, qHTS, NCGC, AmpC Beta-Lactamase, Aggregation.
Potency is read from the fitted curve at half-maximal effect.

Chain of Beta-lactamase (Escherichia coli (strain K12)) (P00811 whole entry, looked up): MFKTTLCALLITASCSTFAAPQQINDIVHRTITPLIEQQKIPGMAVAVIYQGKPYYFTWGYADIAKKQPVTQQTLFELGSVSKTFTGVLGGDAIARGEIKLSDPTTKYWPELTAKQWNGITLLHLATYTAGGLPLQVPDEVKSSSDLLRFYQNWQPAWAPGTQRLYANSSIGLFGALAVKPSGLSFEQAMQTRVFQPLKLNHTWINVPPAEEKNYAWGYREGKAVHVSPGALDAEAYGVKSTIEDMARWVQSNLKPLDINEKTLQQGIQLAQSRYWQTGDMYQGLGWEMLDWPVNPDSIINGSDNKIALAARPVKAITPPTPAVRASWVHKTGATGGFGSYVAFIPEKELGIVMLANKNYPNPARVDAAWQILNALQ

SMILES	Potency	activity change, negative = inhibition
C=CC(=C)CCC=C(C)C		-13.4%
COc1ccc(Cl)cc1NC(=O)c1oc(C)nc1C		22.7%
O=C(CCN1C(=O)C2C3C=CC(C3)C2C1=O)Nc1ccccc1F (configuration not stated)		2.3%
O=C(c1ccco1)N1CCN(C(=O)C2CC(c3ccc(Cl)c(Cl)c3)=NO2)CC1 (configuration not stated)		99.9%
O=C(NCc1cccs1)C1CCN(S(=O)(=O)c2ccc3c(c2)OCCO3)CC1		-11.3%
COc1ccc(Cc2nnc(NS(=O)(=O)Cc3ccccc3)s2)cc1		-14.8%
COc1cccc(NC(=O)CN(C)S(=O)(=O)c2ccc(C)cc2)c1		4.9%
O=c1nc2s/c(=C\c3ccco3)c(=O)n2nc1Cc1ccccc1		-21.7%
Cn1nc(-c2ccc(Cl)cc2)c2cc(C(=O)NCc3ccco3)sc21	3.16 µM (active)	
Cc1ccc(C)c(N2CCN(C(=O)CCCCn3c(=O)[nH]c4ccccc4c3=O)CC2)c1		69.6%
Cc1noc(C)c1S(=O)(=O)N1CCCC(C(=O)Nc2nccs2)C1 (configuration not stated)	3.98 µM [single pt active] (active)	
N#Cc1ccccc1-n1c(N)c(C(=O)N2CCCC2)sc1=S		22.4%
CNC(=O)CN1C(=O)c2ccccc2S1(=O)=O	3.98 µM [single pt active] (active)	
O=C1N=C(N2CCOCC2)CS1		-5.9%
CCOC(=O)CSC1=C(C#N)C(c2ccco2)C(C(=O)OCc2ccccc2)=C(C)N1 (configuration not stated)		-9.8%
CCOc1ccccc1NC(=O)C1CCN(S(=O)(=O)c2c(C)nn(C)c2C)CC1		74.2%
COCCNC(=O)CN1C(=O)CSc2ncccc21		-21.6%
COc1ccc2oc(=O)c(C(=O)O)cc2c1		-7.1%
Cc1nc(N2CCN(c3ncccn3)CC2)c2oc3ccccc3c2n1		56.3%
O=C(c1ccco1)N1CCN(C(=O)C2CC(c3ccc(F)cc3)=NO2)CC1 (configuration not stated)	3.98 µM [single pt active] (active)	
O=CN1CCN(C2CC(=O)N(c3ccc4c(c3)OCO4)C2=O)CC1 (configuration not stated)		1.1%
CCN1CCCC1CNC(=O)Cn1cnc2ccc(S(=O)(=O)N3CCC(C)CC3)cc2c1=O (configuration not stated)		28.6%
Cc1nc2ccc(S(=O)(=O)NCC(=O)NCCN3CCCCC3C)cc2s1 (configuration not stated)		5.5%
O=C(c1csnn1)N1CCC[C@@]2(CCN(c3cccc(-c4ccccc4)c3)C2)C1		73.1%
CC1(C)SC2c3ccccc3C(=O)N2[C@@H]1C(=O)NCc1ccco1 (some centres not stated)		7.2%
O=C(CN1C(=O)COc2ccccc21)NCCN1CCc2ccccc2C1		8.7%

SMILES	Potency	activity change, negative = inhibition
COc1ccc(CCn2nnnc2C(c2ccccc2)N2CCN(C)CC2)cc1OC (configuration not stated)		15.3%
O=C1CC2(CCCCC2)Oc2ccc(OCC(=O)N3CCOCC3)cc21		54.1%
COc1ccccc1NC(=O)C1=C(C)Nc2ncnn2C1c1ccc(C)o1 (configuration not stated)		2.7%
CCOC(=O)N1CCN(C(=O)CSc2ccc(Cl)cc2)CC1		33.7%
c1ccc(CCN2CCN=C2Cc2ccccc2)cc1		13.3% [at 5.75 µM]
CNC(=O)NCCN1CCCC1=O		-9.1%
COc1ccc(CCNC(=O)C2CCCN(Cc3nc(-c4cccc(Cl)c4)oc3C)C2)cc1OC (configuration not stated)		162%
CCOc1ccc(Cn2nnc(C(=O)NCc3ccccc3)c2N)cc1	3.16 µM [single pt active] (active)	
CC1CCCC(C)N1CCCNC(=O)c1cc2c(=O)n(C)c3ccccc3c2n1C (configuration not stated)	3.16 µM [single pt active] (active)	
COC(=O)C1=C(C)Nc2ncnn2C1c1ccco1 (configuration not stated)		-4.6%
Clc1ccc(C2CC(c3cccs3)n3ncnc3N2)cc1Cl (configuration not stated)		96.9%
O=S(=O)(Nc1ccccn1)c1ccc(Oc2ccccc2)cc1		-15.4%
Cn1c(C(=O)NCCCN2CCN(c3cccc(Cl)c3)CC2)cc2c(=O)n(C)c3ccccc3c21	3.98 µM [single pt active] (active)	
Cc1nc(-c2ccc(NC(=O)c3cccs3)cc2)cs1		-19.2%
FC(F)Oc1ccccc1C1CC(c2ccc(Br)s2)Nc2ncnn21 (configuration not stated)		66.8%
O=C(COC(=O)c1ccccc1C(=O)c1ccccc1)c1ccco1		4.4%
CC(=O)Nc1ccn(Cc2c(F)cccc2Cl)n1		-7%
O=C(NC1CCCCC1)n1c(=O)oc2cc(S(=O)(=O)N3CCCCC3)ccc21		-14.2%
CCc1nnc(NC(=O)CSc2nnc(Cc3ccccc3)n2-c2ccc(OC)cc2)s1		49%
Cc1cc(C)c(C#N)c(SCc2ccc3c(c2)OCO3)n1		-11.5%
c1ccc(Nc2nc(-c3ccncc3)cs2)nc1		27.9%
O=C(NCc1ccco1)c1nc(-c2ccccc2)n(-c2ccccc2)n1		8.2%
COc1cc(C[C@H](C)N)c(OC)cc1I	inactive	
CCOc1ccc(-n2c(SC(C)C(=O)OC)nc3c(c2=O)SCC3)cc1 (configuration not stated)		47.2%
O=C(CCn1c(=O)[nH]c2ccccc2c1=O)NCCCN1CCN(c2cccc(Cl)c2)CC1		96.8%
COC(=O)c1ccc(C(NC(=O)OCc2ccccc2)/C(C)=C/[C@@H](C)C(=O)NCc2cc(C)on2)cc1 (some centres not stated)		79.5%

SMILES	Potency	activity change, negative = inhibition
O=C(CCCn1c(SCC(=O)c2ccc(F)cc2)nc2ccccc2c1=O)NCc1ccco1		-3.1%
Cc1nc(C)c(C(=O)Nc2ccc(C)c(F)c2)o1		-4%
CCc1nnc(NC(=O)CSc2nnc(COc3ccc(C#N)cc3)n2-c2ccccc2)s1		49%
Cc1ccccc1CSc1nnc(Cn2c(=O)sc3ccccc32)n1C		32.6%
CCOC(=O)CNC(=O)CSc1nnc(COc2ccc(Cl)cc2)n1CC		52.9%
CC1(C)CC(CCC(=O)Nc2ccccc2Cl)C(=O)O1 (configuration not stated)		-5.9%
COc1ccc(C2CC(c3ccc(C)cc3)Nc3ncnn32)cc1 (configuration not stated)		80.4%
CN1CCC2(CC1)NC(=O)NC2=O		-9.4%
Cc1ccc(NC(=O)CS(=O)CC(=O)N(c2ccccc2)C(C)C(=O)NC2CCCC2)cc1 (configuration not stated)		76.9%
CCOC(=O)Cc1csc(NC(=O)CSc2nc(C)cc(=O)[nH]2)n1		-14.8%
N#CC(=C1SC=CS1)c1nc(-c2ccccc2)cs1	15.8 µM [single pt active] (active)	
Cn1cccc1C(=O)NC(=O)COC(=O)Cc1coc2ccc3ccccc3c12	12.6 µM (active)	
CCOC(=O)N1CCC(C(N)=O)CC1		-4.6%
CCCN1CCN(CCCNC(=O)CN2C(=O)COc3ccccc32)CC1		-4.1%
O=C(CN1C(=O)c2ccccc2S1(=O)=O)N1CCc2ccccc21		-13.7%
Oc1ccc(O)c2c(O)cccc12	0.631 µM (active)	
CCOC(=O)N1CCC(Nc2c(NCCN3CCN(c4cccc(Cl)c4)CC3)c(=O)c2=O)CC1	3.98 µM [single pt active] (active)	
C=C1c2cc(CC)ccc2NC(=O)N1c1ccc(C)cc1	3.98 µM [single pt active] (active)	
CCCS(=O)(=O)N1CCCC(C(=O)NCc2ccco2)C1 (configuration not stated)		-0.5%
CC1CCN(c2oc(-c3ccccc3F)nc2C#N)CC1		11.5%
CCn1cc(C(=O)NC2CCCCCC2)c(=O)c2cc(S(=O)(=O)N3CCCCC3)ccc21	3.98 µM [single pt active] (active)	
CCOc1ccc(NC(=O)CCC(=O)n2nc(C)cc2C)cc1		-5.6%
O=C(NC1CCCCC1)C1CCCN(S(=O)(=O)c2cccs2)C1 (configuration not stated)		24%
CC1=CC(C)(C)N(C(=O)CSc2nccn2C)c2cc(C)ccc21		45.9%
CN(c1ccccc1)c1ccc(/C=c2\s/c(=C(/C#N)C(=O)C(C)(C)C)n(Cc3ccco3)c2=O)cc1	10 µM (active)	
COc1cc2c(cc1OC)C(c1ccncc1)CC(=O)N2 (configuration not stated)		-5.8%

SMILES	Potency	activity change, negative = inhibition
CCOc1ccccc1NC(=O)C1CCC(CNc2c(N3CCOCC3)c(=O)c2=O)CC1 (configuration not stated)	3.98 µM [single pt active] (active)	
O=C1CN(C(=O)COC(=O)C2CC(=O)N(Cc3ccco3)C2)c2ccccc2N1 (configuration not stated)		6%
COc1ccc(CC(=O)Nc2ccc(-c3nnc(-c4ccccc4)o3)cc2)cc1		8.9%
CCOc1ccc(CCNC(=O)C2CCN(c3ccc(N4CCOCC4)nn3)CC2)cc1OCC		73.5%
Cc1noc(C)c1S(=O)(=O)N(CC(=O)Nc1ccc2c(c1)OCCO2)c1ccc(C(C)C)cc1		-4.4%
N#C/C(=C1\CCCN1)c1nc(-c2ccccc2)cs1		1.9%
Cn1c(C(=O)N2CCC(C(N)=O)CC2)cc2c(=O)n(C)c3ccccc3c21		23%
COC(=O)c1sc(NC(=O)c2ccc(OC)cc2OC)nc1C		16.1%
COc1cccc(-c2nn(C)c3sc(C(=O)N4CCN(c5ccccc5)CC4)cc23)c1		68.5%
O=C(COC(=O)c1ccc(Oc2ccccc2)cc1)Nc1nnc(-c2ccccc2)o1	15.8 µM (active)	
COc1cccc(Nc2nnc(SCC(=O)N3CC(C)OC(C)C3)s2)c1 (configuration not stated)		21%
CNC(=O)Nc1cc(C(C)(C)C)no1		0.5%
Cc1cccc2c1N(CC(=O)OC(C)C)C(=O)C2=O		1.8%
CC(C)(O)C#Cc1ccc(C(=O)N2CCC(C(N)=O)(N3CCCCC3)CC2)cc1		-9.6%
Cc1cc(N2C(=O)C(=O)/C(=C(/O)c3ccc(Cl)cc3)C2c2cccc(Br)c2)no1 (configuration not stated)		-9%
CCOc1ccccc1C(=O)NCCCn1ccnc1		-7.7%
N#CC1=C(N)Oc2n[nH]c(CSc3ccccc3)c2C12C(=O)Nc1ccccc12 (configuration not stated)		-8.6%
CC(=O)Nc1cc2ccc(OC(C)=O)cc2oc1=O	3.98 µM [single pt active] (active)	
O=C(NCc1cccnc1)c1ccc(CS(=O)(=O)c2ccc(Br)cc2)o1	3.16 µM (active)	
COC(=O)N1CCC[C@@]2(CCN(C(=O)NC(C)C)C2)C1		22.8%
O=C(NCc1ccco1)C1CCCN(S(=O)(=O)c2cnc[nH]2)C1 (configuration not stated)	3.98 µM [single pt active] (active)	
CCOC(=O)CSc1nc2c(sc(=S)n2CCc2ccccc2)c(=O)n1Cc1ccco1		-13.5%
Cc1ccc(S(=O)(=O)N2CC(=O)Nc3ccccc32)cc1C		2.2%
O=C(c1ccco1)N1CCN(C(=O)C2c3ccccc3Oc3ccccc32)CC1		70.7%
